Test results: PubChem BioAssay (NCATS)
Several values for one entry are separate records, joined by “and”; a condition that tells them apart may be missing. Equal entries are not always repeated. Inconclusive results are not listed. A structure can be active in one record and inactive in another. Activity calls are given as the source filed them. Unless noted, the rule behind the calls is not given here.

Key:
[1] = target: Glucocorticoid receptor (Homo sapiens) (UniProt P04150); experiment: qHTS assay for small molecule agonists of glucocorticoid receptor signaling (AID 588532; active = well fitted curve in the direction sought with a large enough effect in the signal ratio, with a control signal flat; the % refers to the signal ratio;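 note: 100% = dexamethasone at 0.1 µM and 0% = DMSO only wells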); conditions: HeLa MMTV-bla, beta-lactamase ratio, agonist, 18 h; activation: stronger effect = higher value, percent of dexamethasone control, DMSO zero
Sequence of Glucocorticoid receptor (Homo sapiens) (P04150 whole entry, looked up): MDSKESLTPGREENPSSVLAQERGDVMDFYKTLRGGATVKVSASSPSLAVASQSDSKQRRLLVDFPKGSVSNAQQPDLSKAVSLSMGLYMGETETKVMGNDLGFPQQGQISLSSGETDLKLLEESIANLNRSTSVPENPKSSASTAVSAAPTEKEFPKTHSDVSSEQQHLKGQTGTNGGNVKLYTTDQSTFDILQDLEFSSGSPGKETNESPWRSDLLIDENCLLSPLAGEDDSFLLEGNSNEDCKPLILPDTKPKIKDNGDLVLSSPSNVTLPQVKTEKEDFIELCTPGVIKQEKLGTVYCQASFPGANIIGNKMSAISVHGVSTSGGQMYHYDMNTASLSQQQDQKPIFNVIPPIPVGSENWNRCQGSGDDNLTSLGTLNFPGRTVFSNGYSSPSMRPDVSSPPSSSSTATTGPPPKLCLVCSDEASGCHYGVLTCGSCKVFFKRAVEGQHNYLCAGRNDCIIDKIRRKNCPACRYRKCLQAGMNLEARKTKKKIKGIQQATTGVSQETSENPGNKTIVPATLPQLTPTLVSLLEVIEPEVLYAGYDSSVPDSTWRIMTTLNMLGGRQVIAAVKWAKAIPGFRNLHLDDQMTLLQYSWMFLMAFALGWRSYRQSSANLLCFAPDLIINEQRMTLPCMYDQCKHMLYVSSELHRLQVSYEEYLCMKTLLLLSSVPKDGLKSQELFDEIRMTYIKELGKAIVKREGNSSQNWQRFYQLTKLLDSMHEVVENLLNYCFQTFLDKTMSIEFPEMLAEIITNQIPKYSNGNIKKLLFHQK
Procedure, shortened: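 Quantitative HTS using CellSensor MMTV-bla HeLa cells in charcoal/dextran-treated serum; compounds tested up to 92 uM. After 18 h at 37 C, CCF4 dye reported reporter induction.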

[2] = qHTS assay for small molecule agonists of retinoid X receptor alpha signaling (AID 588544); conditions: HEK293T RXRa-UAS-bla, beta-lactamase reporter, 18 h; 530 nm emission
[3] = target: Thyroid hormone receptor beta (Homo sapiens) (UniProt P10828); experiment: qHTS assay for small molecule antagonists of thyroid hormone receptor beta signaling (AID 588547; active = well fitted inhibition curve with a large enough effect in the signal ratio, with a control signal flat, not every such curve was filed as active; the % refers to the signal ratio;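 note: cells stimulated with 0.4 nM T3 agonist during compound exposure; series mostly up to about 77 µM; % is set by controls: 0 for no effect and ±100 for the full control effect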); conditions: TR-UAS-bla HEK293, beta-lactamase ratio, antagonist mode, 18 h
Sequence of Thyroid hormone receptor beta (Homo sapiens) (P10828 whole entry, looked up): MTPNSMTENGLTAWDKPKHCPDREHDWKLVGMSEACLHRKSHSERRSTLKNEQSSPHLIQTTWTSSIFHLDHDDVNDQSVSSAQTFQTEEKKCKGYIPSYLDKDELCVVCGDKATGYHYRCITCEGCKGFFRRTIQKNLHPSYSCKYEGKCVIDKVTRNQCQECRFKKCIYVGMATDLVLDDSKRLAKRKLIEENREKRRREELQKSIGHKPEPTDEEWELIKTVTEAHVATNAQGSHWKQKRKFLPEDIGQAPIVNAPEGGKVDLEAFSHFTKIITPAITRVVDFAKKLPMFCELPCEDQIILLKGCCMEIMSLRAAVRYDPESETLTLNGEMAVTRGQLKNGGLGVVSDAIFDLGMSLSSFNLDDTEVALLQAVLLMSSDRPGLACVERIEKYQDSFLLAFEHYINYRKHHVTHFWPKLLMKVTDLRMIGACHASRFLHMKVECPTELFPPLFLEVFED
Procedure, shortened: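 Inhibition of T3-driven (0.4nM final) beta-lactamase reporter activity was measured over 0.59 nM to 92 uM compound after 18 h at 37 C. The cells were GripTite HEK293 TR-UAS-bla in charcoal/dextran-stripped serum, with CCF4 ratio read-out and IC50 from Hill fits.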

[4] = qHTS assay for small molecule activators of the human pregnane X receptor (PXR) signaling pathway (AID 720659); note: 0% is about no effect
[5] = target: Glucocorticoid receptor (Homo sapiens) (UniProt P04150); experiment: qHTS assay for small molecule antagonists of glucocorticoid receptor signaling (AID 588533; active = well fitted inhibition curve with a large enough effect in the signal ratio, with a control signal flat, not every such curve was filed as active; the % refers to the signal ratio;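 note: cells stimulated with 2 nM dexamethasone as agonist; % is set by controls: 0 for no effect and ±100 for the full control effect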)
Procedure, shortened: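 Antagonist-mode qHTS: compound titrations added to GRE-bla HeLa cells, then dexamethasone 2 nM final; 18 h, 37 C. CCF4 FRET fluorescence normalized to dexamethasone and DMSO; IC50 from Hill fit.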

[6] = target: Peroxisome proliferator-activated receptor gamma (Homo sapiens) (UniProt P37231); experiment: qHTS assay for small molecule agonists of peroxisome proliferator-activated receptor gamma signaling (AID 588536; active = well fitted curve in the direction sought with a large enough effect in the signal ratio, with a control signal flat, not every such curve was filed as active; the % refers to the signal ratio;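 note: 0% = DMSO basal wells and 100% = rosiglitazone at 2 µM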)
Sequence of Peroxisome proliferator-activated receptor gamma (Homo sapiens) (P37231 whole entry, looked up): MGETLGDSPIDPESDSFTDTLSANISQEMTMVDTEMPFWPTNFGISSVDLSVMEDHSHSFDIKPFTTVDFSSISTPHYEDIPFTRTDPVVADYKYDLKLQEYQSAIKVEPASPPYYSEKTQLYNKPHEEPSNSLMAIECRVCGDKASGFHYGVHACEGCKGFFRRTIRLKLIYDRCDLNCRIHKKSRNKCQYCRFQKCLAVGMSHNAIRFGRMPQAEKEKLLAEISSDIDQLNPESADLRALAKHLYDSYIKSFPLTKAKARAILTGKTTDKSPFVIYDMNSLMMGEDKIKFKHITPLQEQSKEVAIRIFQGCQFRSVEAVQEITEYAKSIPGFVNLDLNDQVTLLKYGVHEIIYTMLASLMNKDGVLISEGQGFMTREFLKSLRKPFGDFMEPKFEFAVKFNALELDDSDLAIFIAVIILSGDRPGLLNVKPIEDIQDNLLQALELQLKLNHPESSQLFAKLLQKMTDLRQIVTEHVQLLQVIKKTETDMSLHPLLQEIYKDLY
Procedure, shortened: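 GeneBLAzer PPAR-gamma-UAS-bla HEK293 cells in 1% charcoal/dextran-treated FBS medium were treated 16 h at 37 C with compounds. Beta-lactamase activity was read by CCF4 ratio (460/530 nm). Response was normalized to 2 uM rosiglitazone (100%) and DMSO, then Hill-fitted for EC50 and efficacy.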

[7] = qHTS assay for small molecule agonists of the antioxidant response element (ARE) signaling pathway (AID 651741; active = well fitted activation curve with a large enough effect in the signal ratio; the % refers to the signal ratio; note: potency is the fitted concentration of half-maximal effect; for activation: % of control where 0% means no effect)
Procedure, shortened: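 Seeding 2,000 ARE-bla HepG2 cells per well preceded a 5 h incubation at 37 C/5% CO2 and a 16 h compound exposure at 37 C. Beta-lactamase reporter activity was then quantified by fluorescence after 2 h with LiveBLAzer B/G FRET substrate.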

[8] = target: Peroxisome proliferator-activated receptor gamma (Homo sapiens) (UniProt P37231); experiment: qHTS assay for small molecule antagonists of peroxisome proliferator-activated receptor gamma signaling (AID 588537; active = well fitted inhibition curve with a large enough effect in the signal ratio, with a control signal flat, not every such curve was filed as active; the % refers to the signal ratio; note: potency is the fitted concentration of half-maximal effect)
Procedure, shortened: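 Inhibitors of agonist-stimulated UAS-bla reporter activity were sought in HEK293 cells; rosiglitazone (50 nM) defined full signal and DMSO baseline. Curves fitted to Hill model gave IC50 and efficacy.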

Structure (SMILES)	activation [1]	max response [2]	activity change % (negative = inhibition) [3]	outcome [4]	Potency [5]	Potency [6]	Potency [7]	Potency [8]
CCC(C)c1ccc(O)cc1 (centres undefined)	2.12% (inactive)	-6.05%	6.18% (inactive)	inactive	–	–	–	–
CC(C)N(C(=O)COc1nnc(C(F)(F)F)s1)c1ccc(F)cc1	1.07% (inactive)	–	-0.765% (inactive)	–	inactive	inactive	48.6 µM (active)	–
CN1COCN(Cc2cnc(Cl)s2)/C1=N\[N+](=O)[O-]	-3.49% (inactive)	-27.5%	-19.4% (inactive)	inactive	inactive	inactive	–	inactive
CO/N=C(/C1=NOCCO1)c1ccccc1Oc1ncnc(Oc2ccccc2Cl)c1F	-11.9% (inactive)	–	–	inactive	–	–	–	25.1 µM (active)
Clc1ccc(C2(Cn3cncn3)CC(Br)CO2)c(Cl)c1 (centres undefined)	-0.813% (inactive)	6.2%	-0.525% (inactive)	–	inactive	inactive	–	inactive
FC(F)C(F)(F)OCC(Cn1cncn1)c1ccc(Cl)cc1Cl (centres undefined)	3.91% (inactive)	14%	-17.9% (inactive)	–	inactive	inactive	–	–
Nc1nc(N)nc(N)n1	–	–	-6.25% (inactive)	inactive	–	inactive	–	inactive
CN/C(=N/[N+](=O)[O-])NCC1CCOC1 (centres undefined)	0.122% (inactive)	-9.02%	–	–	–	–	inactive	–
CCS(=O)(=O)c1cccnc1S(=O)(=O)NC(=O)Nc1nc(OC)cc(OC)n1	-0.845% (inactive)	–	–	–	inactive	inactive	10.9 µM (active)	inactive
CSc1nnc(C(C)(C)C)c(=O)n1N	-5.36% (inactive)	-15.9%	-9.71% (inactive)	–	inactive	–	inactive	–
O=[N+]([O-])c1cc(C(F)(F)F)c(Cl)c([N+](=O)[O-])c1Nc1ncc(C(F)(F)F)cc1Cl	–	–	–	inactive	–	–	–	–
Cc1ccn2nc(S(=O)(=O)Nc3c(F)cccc3F)nc2n1	–	-22%	–	inactive	–	inactive	inactive	inactive
C#CCC1=C(C)[C@H](OC(=O)[C@H]2[C@H](C=C(C)C)C2(C)C)CC1=O	–	11.7%	-5.41% (inactive)	–	–	inactive	61.1 µM (active)	–
COC(=O)C(C)Oc1ccc(Oc2ccc(Cl)cc2Cl)cc1 (centres undefined)	-5.37% (inactive)	20.2%	8.67% (inactive)	inactive	–	–	–	–
CC1COC(Cn2cncn2)(c2ccc(Oc3ccc(Cl)cc3)cc2Cl)O1 (centres undefined)	-11.8% (inactive)	–	–	inactive	–	–	15.4 µM (active)	–
O=C(O)c1c(Cl)ccc2cc(Cl)cnc12	3.46% (inactive)	–	–	inactive	inactive	inactive	inactive	inactive
CCCN(CCOc1c(Cl)cc(Cl)cc1Cl)C(=O)n1ccnc1	3.18% (inactive) and 2.99% (inactive)	–	22.9% (inactive)	–	inactive	inactive	30.6 µM (active) and 48.6 µM (active)	44.7 µM (active) and inactive
CC1(C(=O)Nc2ccc(O)c(Cl)c2Cl)CCCCC1	–	-10.8%	15.7% (inactive)	–	–	inactive	–	–
CNc1cnn(-c2cccc(C(F)(F)F)c2)c(=O)c1Cl	–	–	8.76% (inactive)	–	–	–	–	–
CCC(CC)Nc1c([N+](=O)[O-])cc(C)c(C)c1[N+](=O)[O-]	-2.05% (inactive)	4.16%	-5.09% (inactive)	–	inactive	inactive	27.3 µM (active)	inactive
O=C/C(Cl)=C(/Cl)C(=O)O	-13.8% (inactive)	–	–	inactive	–	–	30.6 µM (active)	–
COCC(=O)N(c1c(C)cccc1C)N1CCOC1=O	–	-6.63%	–	inactive	–	–	inactive	–
CCCCCCCCCCCCN(C)C	–	–	–	–	–	–	–	inactive
